Test results published in PubChem BioAssay AID565 (University of Pittsburgh Molecular Library Screening Center, 2006).
Screen size: about 65,000 compounds; about 1,200 (1.8%) were called active. Many of the other results were omitted from the sample, so actives are more common in it than they were. Unmarked numbers belong to inactive results. Cut-off read from the data, not from the text of the source: active = inhibition above about 50%; inactive = the rest.

Molecular target: Gag-Pol polyprotein (Human immunodeficiency virus type 1 group M subtype B (isolate HXB2)) (UniProt P04585)
Experiment: blockers of HIV-1 RNase H RNA/DNA cleavage – biochemical, fluorescence, primary screen (AID 565)
Conditions: RT-RNase H RNA/DNA duplex cleavage, at 10 µM, stronger effect = higher value

Structure (SMILES)	inhibition
CCn1c(=N)c(C(=O)NCCCOC)cc2c(=O)n3cccc(C)c3nc21	-13.1%
O=C(CSC1=Nc2ccccc2C2=NC(c3ccccc3)C(=O)N12)NCC1CCCO1 (stereo not given)	2.21%
CCOc1ccc(Nc2oc(Cc3ccccc3)nc2C#N)cc1	-28.4%
O=P(O)(CP(=O)(c1ccccc1)c1ccccc1)c1ccccc1	-16.3%
CC(=O)N1CCN(CCN=CC2=C(O)CC(C)(C)CC2=O)CC1	-3.55%
Cc1ccc(C(=O)CSc2nnc(Cn3nnc4ccccc43)n2C)cc1	-1.04%
CC12CCC(C(=O)N(CCC#N)CCC#N)(CC1=O)C2(C)C (stereo not given)	-5.03%
COc1ccc(Cc2nnc(NC(=O)Cc3cccs3)s2)cc1	70.2% (active)
Cc1cccc(C(=O)Nc2ccc(CC(=O)O)cc2)c1	-3.58%
CCOC(=O)Cn1c(SC)nc2sc3c(c2c1=O)CC(C)(C)OC3	-12.4%
CCOc1cc(-c2noc(CCC(=O)N3CCOCC3)n2)ccc1OC	-9.69%
Cn1c(=NC(=O)c2ccco2)sc2cccc(F)c21	-27.2%
O=C(Nc1ccc(Oc2ccccc2)cc1)c1ccco1	-7.33%
CCOc1cccc(-c2nnc3sc(COc4ccc(OC)cc4)nn23)c1	1.27%
CC(C)C1N=C2c3ccccc3N=C(SCC(=O)c3ccc(O)c(O)c3)N2C1=O (stereo not given)	96.1% (active)
COc1ccc(CNC(=O)c2cc3c(=O)n4ccccc4nc3n(CC3CCCO3)c2=N)cc1 (stereo not given)	-18.1%
COc1ccc(N2CCN(C(=O)CSc3ncnc4c3cnn4-c3ccc(OC)cc3)CC2)cc1	54.2% (active)
CCN(CC)CCCN1C(=O)C(=O)/C(=C(/O)c2c(C)nc3ccccn23)C1c1ccc(C)o1 (stereo not given)	-7.5%
CN(C)c1cc(N)c2ccccc2n1 (tested in a mixture with another compound)	-10%
N#Cc1ccc(COC(=O)Cn2nnc(-c3ccccc3)n2)cc1	-12.9%
Clc1ccc(C2CC(c3cccs3)n3ncnc3N2)cc1Cl (stereo not given)	-4.72%
Cc1cc(Nc2ccccc2)n(C(=O)c2ccc(N)cc2)n1	-17.6%
N#Cc1nc(-c2ccc(OCc3ccccc3)cc2)oc1NCCCN1CCOCC1	-42.2%
CC(=O)Nc1ccc(-c2nn3c(C)nnc3s2)cc1C	-4.83%
COc1ccccc1NC(=O)C1=C(C)NC2=C(C(=O)CCC2)C1c1ccc(C)o1 (stereo not given)	-19.4%
O=C1c2cccnc2C(=O)N1Cc1cccs1	-2.26%
O=C(CSc1nnc(Cn2cnc3ccccc32)o1)c1ccccc1	-18.7%

Structure (SMILES)	inhibition
Cc1cccc(NC(=O)COc2ccc(Br)cc2C)n1	-9.39%
CSCCC1NC2(C(=O)Nc3ccc(Cl)cc32)[C@@H]2C(=O)N(C3CCCC3)C(=O)[C@H]12 (stereo not given in full)	2.23%
Cc1ccc(Cn2nnnc2CN2CCC(n3nnc4ccccc43)CC2)cc1	68.7% (active)
CCOC(=O)CSc1nnc(-c2ccncc2)o1	-9.52%
COc1ccc(CN2C(=O)CN=C2Nc2ccc(C)cc2C)cc1	-7.04%
Fc1ccccc1OCCSc1nc2ccccc2o1	-31.7%
Cc1nn2c3ccccc3nc2n(C)c1=O	-8.5%
CC1CCc2c(sc(NC(=O)c3ccc(Cn4cc(Br)cn4)o3)c2C(N)=O)C1 (stereo not given)	88.6% (active)
Cc1cc(C)nc(SCc2nnc(SCC(=O)Nc3ncc(C)s3)n2Cc2ccco2)n1	-40.5%
O=C(NCc1ccccn1)c1ccc2nc(-c3ccco3)c(-c3ccco3)nc2c1	87.7% (active)
O=C(CN1C(=O)CCC1=O)Nc1ccc(S(=O)(=O)N2CCOCC2)cc1	-11.6%
Cc1nc2ccccc2c(=O)n1CCCn1ccnc1	-6.99%
CCOc1cc(/C=N/O)cc(Br)c1OC	-18.2%
CCCCCOC(=O)NCCOC(=O)Nc1ccc(C(=O)OCC)cc1	-14%
CS(=O)(=O)N(CC(=O)N1CCN(c2cccc(Cl)c2)CC1)c1ccccc1	-9.31%
O=c1cc(-c2ccccc2)nc(N2CCCCC2)[nH]1	-11.7%
CSCCC(Nc1nc2ccccc2s1)C(=O)O (stereo not given)	-3.78%
Cc1cccc(N=C2NC(=O)CS2)c1C	-0.31%
CN1CCN(C(=O)C2C3C=CC(C3)C2C(=O)O)CC1 (stereo not given)	0.5%
CCOC(=O)c1c(NC(=O)CSc2nnc(C)c(=O)[nH]2)sc2c1CCC2	2.54%
CCOc1cc(C(=S)N2CCOCC2)ccc1O	91.2% (active)
Cn1c(=O)[nH]c(=O)c2c1nc(Br)n2CCCCSc1nc2ccccc2o1	19.8%
CCc1nnc(NC(=O)CSc2nnc(Cc3ccccc3)n2-c2ccc(OC)cc2)s1	10.7%
CN1CCC2(CC1)NC(=O)NC2=O	-0.41%
CCOc1ccc2[nH]c(=O)c(CN(CCCO)C(C)=O)cc2c1	84.7% (active)
COc1ccc(OCCCC(=O)Nc2nnc(C3CCCO3)s2)cc1 (stereo not given)	8.11%
Fc1ccc(-c2ccc(-c3nn4c(-c5ccco5)nnc4s3)o2)cc1	65.8% (active)

Structure (SMILES)	inhibition
CCC1(C)N(O)C(C)(C)C(c2ccc(OC)cc2)=[N+]1[O-] (stereo not given)	-6.14%
COC(=O)c1ccc(OC(=O)c2nn(C)cc2Cl)c(OC)c1	-6.66%
CCOC(=O)CSc1nc2c(sc(=S)n2CCc2ccccc2)c(=O)n1Cc1ccco1	60.1% (active)
COC(=O)c1sc(=S)n(-c2ccccc2)c1N	88.6% (active)
Clc1ccccc1CSc1nnc(-c2ccco2)c(-c2ccco2)n1	55.3% (active)
COc1cc(C2C(C(=O)c3ccc(C)o3)=C(O)C(=O)N2Cc2cccnc2)ccc1O (stereo not given)	5.97%
O=C(COc1ccc(S(=O)(=O)NCCc2ccccc2)cc1)N1CCCC1	-8.41%
Cc1cccn2c(=O)c3cc(C(=O)NCc4ccccn4)n(C)c3nc12	-10.5%
N#CCSc1nc2ccccc2c(=O)n1-c1ccccc1	-15%
CCSc1nc(=S)n(CC)c(C)c1C(C)=O	-6.33%
c1ccc(-n2ncc3c2ncn2c(CSc4nc5ccccc5s4)nnc32)cc1	63.5% (active)
CCCOC(=O)CC1C(=O)NCCN1Cc1ccc(F)cc1 (stereo not given)	15.5%
O=c1c2ccccc2nc(CSc2nnnn2-c2ccccc2)n1-c1ccccc1	52% (active)
CCc1ccccc1NC(=O)CSc1nnc([C@@H](NC(=O)OC(C)(C)C)C(C)C)o1	-2.47%
CCC1=[N+]([O-])C(C)(/C(C)=N\O)N(O)C1(C)C (stereo not given)	50.7% (active)
CC(=O)N1CCN(c2ccc(NCc3ccc(C(C)C)cc3)cc2)CC1	-16.6%
CN(C)Cc1c(O)ccc2occ(C(O)c3ccccc3)c12 (stereo not given)	2.07%
O=c1c2ccccc2[nH]c(=S)n1CCN1CCC(=C(c2ccc(F)cc2)c2ccc(F)cc2)CC1	53.2% (active)
COc1ccc(CCNC(=O)c2ccc3c(c2)NC(=O)C(N2CCOCC2)S3)cc1OC (stereo not given)	-10.7%
CCN(CC)C(=O)CSc1nnc(-c2cccc(OC)c2)o1	-4.72%
CCCc1nc2ccccc2c(=O)n1NC(=O)c1c(O)c2ccccc2[nH]c1=O	-19.6%
COc1ccc(OC)c2sc(NC(=O)C3COc4ccccc4O3)nc12 (stereo not given)	1.92%
c1cnn(-c2cc(N3CCOCC3)ncn2)c1	-2.75%
CCOC(=O)c1c(NC(=O)c2ccc(Br)o2)sc2c1CCCC2	-13%
CCOC(=O)N1CCN(CC(=O)n2c(C)c(C)c3ccccc32)CC1	-3.69%
Cc1ccc(S(=O)(=O)C2(S(=O)(=O)c3ccc(C)cc3)CCCC2)cc1	-7.65%
CCC(CC)C(=O)Nc1cc(C(=O)OC)cc(C(=O)OC)c1	-9.62%

Structure (SMILES)	inhibition
Cn1c(CC(=O)Nc2ccccc2)nnc1SCC(=O)c1ccccc1	50.1% (active)
CC(Sc1nncn1C)C(=O)Nc1ccccc1-c1ccccc1 (stereo not given)	-1.62%
Cc1csc(NC(=O)NC2(C(F)(F)F)Oc3ccccc3O2)n1	74.1% (active)
Cc1nn(-c2ccccc2)c(C)c1C(=O)OCC(=O)NC(=O)NC1CCCCC1	7.28%
Cc1nc(C)c(C(=O)Nc2ccc(C)c(F)c2)o1	31.9%
Cc1ccc(C(=O)NC2CCN(C(=O)N3CCOCC3)CC2)cc1	-0.08%
N#CCCn1cnc2ccccc21	-0.17%
CC(=O)Nc1cccc2c1[n+]([O-])c(C)c(C)[n+]2[O-]	-5.6%
O=c1c2ccccc2nnn1CSc1nc2sc3c(c2c(=O)n1CC1CCCO1)CCC3 (stereo not given)	-3.16%
Cc1cc(C)c2c(n1)nn1c(N3CCN(c4cccc(Cl)c4)CC3)cc(C)nc21	29.6%
CCC(=O)N(Cc1cc2cc(OC)ccc2[nH]c1=O)c1ccccc1C	-2.05%
Nc1cc(=O)nc(SCc2ccccc2)n1Cc1ccco1	-80.9%
CCOC(=O)C(C(=O)OCC)C(C#N)c1ccccc1 (stereo not given)	-13.1%
COc1ccc(NC(=O)CN2CCN(S(=O)(=O)c3ccc(F)cc3)CC2)cc1Cl	-9.57%
CCC(Sc1nncn1C)C(=O)Nc1nnc(-c2ccc(Cl)cc2)s1 (stereo not given)	-2.44%
O=C(O)C1CCCN(S(=O)(=O)c2cccc3cccnc23)C1 (stereo not given)	-3.84%
CCCc1nc2ccccc2c(=O)n1/N=C/c1ccc(O)c(O)c1	88.4% (active)
CC1CCCN(C(=O)Cn2c(=O)oc3ccccc32)C1 (stereo not given)	7.78%
Fc1ccc(OCc2nn3c(Cn4nnc5ccccc54)nnc3s2)cc1	77.8% (active)
CCN(CC)S(=O)(=O)c1ccc2nc(CSc3nnnn3-c3ccc(O)cc3)[nH]c2c1	10.6%
CCN(CC)P(=O)(/C(Cl)=C\Nc1c(C)n(C)n(-c2ccccc2)c1=O)N(CC)CC	-5.1%
Cc1ccc2nc(NC3=NCN(CCc4ccccc4)CN3)nc(C)c2c1	11.4%
Cc1nc(C)c(C(=O)Nc2cccc(C)c2C)o1	52.9% (active)
CCC(=O)Nc1cccc(NC(=O)CSc2nnc(-c3ccc(NS(C)(=O)=O)cc3)n2C)c1	-1.65%
